Assay [1] in a line: ATG_CRE_CIS: Attagene CIS-FACTORIAL HepG2 Assay for human cAMP Responsive Element (CRE) binding protein 3 (AID 2282926). To be noted: HepG2 CRE cis-reporter, Attagene multiplexed mRNA; actives raise or lower the signal. In outline:
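Transfected HepG2 were treated for 24 hours, then RNA was extracted and reporter cDNA amplified with sequence-specific primers. Labelled fragments were separated by capillary electrophoresis, and the CRE signal was fitted bidirectionally with DMSO as baseline.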

In assay [2] the target is CCAAT/enhancer-binding protein beta (Homo sapiens) (UniProt P17676). Description: ATG_C_EBP_CIS: Attagene CIS-FACTORIAL HepG2 Assay for human CCAAT/Enhancer Binding Protein (C/EBP) beta (AID 2282927). To be noted: HepG2 Attagene cis-factorial transcription factor reporter; actives raise or lower the signal. In outline: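 Following a 24 h incubation with test chemical, transfected HepG2 cells yielded RNA whose reporter transcripts were quantified by RT-PCR and fluorescent capillary electrophoresis, with DMSO serving as baseline for bidirectional fitting.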

Assay [3] in a line: ATG_CMV_CIS: Attagene CIS-FACTORIAL HepG2 Assay for human CMV (Internal Marker) (AID 2282928).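 Note: endpoint acts as a background internal control marker rather than a target.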 To be noted: HepG2 CMV promoter reporter, transcription factor profiling; actives raise or lower the signal. In outline:
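After transient transfection of HepG2 with reporter transcription units driven by cis-regulatory promoters, cells receive test chemical for 24 h. Labeled reporter amplicons, digested with HpaI, are sized and quantified by capillary electrophoresis against DMSO.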

Assay [4] is described as follows: ATG_DR4_LXR_CIS: Attagene CIS-FACTORIAL HepG2 Assay for human Liver X Receptor (LXR), DR4 submotif (AID 2282929). The note with it: HepG2 Attagene DR4 cis-reporter, mRNA transcription; actives raise or lower the signal. In a few lines:
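Measures endogenous transcription factor activity via a DR4-driven reporter transcript in human HepG2 cells. Compounds incubated 24 h; mRNA quantified by RT-PCR and capillary electrophoresis, analysed as gain or loss of signal versus DMSO.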

In assay [5] the target is Aryl hydrocarbon receptor (Homo sapiens) (UniProt P35869). Description: ATG_Ahr_CIS: Attagene CIS-FACTORIAL HepG2 Assay for human Aryl Hydrocarbon Receptor (Ahr) (AID 2282930). The note with it: HepG2 AhR cis-factorial reporter transcription; actives raise or lower the signal. In outline:
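Values derive from bidirectional fitting against DMSO negative control. Underlying signal: cis-element reporter mRNA in transiently transfected HepG2, harvested 24 h post-dose and measured by RT-PCR plus capillary electrophoresis.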

Assay [6] in a line: ATG_AP_1_CIS: Attagene CIS-FACTORIAL HepG2 Assay for human Activator Protein 1 (AP-1) (AID 2282931). To be noted: HepG2 Attagene cis-factorial AP-1 reporter mRNA; actives raise or lower the signal. In outline:
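Bidirectional concentration-response fitting against DMSO controls. Underlying signal: reporter mRNA from cis-promoter constructs in transiently transfected HepG2, measured after 24 h by RT-PCR and capillary electrophoresis.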

The nature of assay [7]: ATG_AP_2_CIS: Attagene CIS-FACTORIAL HepG2 Assay for human Activator Protein 2 (AP-2) (AID 2282932). To be noted: HepG2 AP-2 cis-reporter, Attagene transcription factor profiling; actives raise or lower the signal. In outline: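 HepG2 cells were transiently transfected with multiple cis-promoter reporter transcription units and dosed for 24 h. Reporter mRNA was measured by RT-PCR with capillary electrophoresis fluorescence; bidirectional fits relative to DMSO baseline.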

Assay [8] in a line: ATG_BRE_CIS: Attagene CIS-FACTORIAL HepG2 Assay for human Bone Morphogenetic Protein (BMP) Response Element (BRE) (AID 2282933). The note with it: HepG2 BMP response element reporter, Attagene transcription factor profiling; actives raise or lower the signal. In outline:
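After a 24 h chemical treatment, transiently transfected HepG2 cells were lysed for RNA; reporter transcripts were quantified by fluorescent RT-PCR and capillary electrophoresis, normalised to DMSO.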

Assay [9] addresses Retinoic acid receptor alpha (Homo sapiens) (UniProt P10276). Description: ATG_DR5_RAR_CIS: Attagene CIS-FACTORIAL HepG2 Assay for human Retinoic Acid Receptor Alpha (RARE), DR5 submotif (AID 2282934). To be noted: HepG2 Attagene cis-factorial RARE DR5 reporter, mRNA; actives raise or lower the signal. In a few lines:
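Endpoint fitted in both directions relative to DMSO as negative control. It reflects DR5 cis-element reporter mRNA induction in transiently transfected HepG2 cells, measured 24 h after dosing through RT-PCR and fluorescent capillary electrophoresis.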

Assay [10] concerns the target Transcription factor E2F1 (Homo sapiens) (UniProt Q01094). Description: ATG_E2F_CIS: Attagene CIS-FACTORIAL HepG2 Assay for human E2F Transcription Factor 1 (AID 2282935). The note with it: HepG2 Attagene cis-reporter, E2F reporter RNA transcripts; actives raise or lower the signal. In a few lines:
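HepG2 cells transiently transfected with multiplexed cis-element reporter units, dosed for 24 h. Reporter mRNA measured by RT-PCR, 6-FAM primer-extension labeling, HpaI digestion and capillary electrophoresis; bidirectional fit versus DMSO baseline.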

Assay [11] can be described thus: ATG_E_Box_CIS: Attagene CIS-FACTORIAL HepG2 Assay for human Enhancer Box (E-box) (AID 2282936). To be noted: HepG2 E-box cis-reporter transcription, actives raise or lower the signal. In outline: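 HepG2 cells transiently transfected with multiplexed cis-element reporter units sensing endogenous transcription factor activity; 24 h compound exposure. Reporter mRNA measured by RT-PCR, 6-FAM primer extension, HpaI digestion and capillary electrophoresis; bidirectional fit versus DMSO.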

Assay [12] can be described thus: ATG_M_61_CIS: Attagene CIS-FACTORIAL HepG2 Assay for M61 Transcription Factor (Internal Marker) (AID 2282937). To be noted: HepG2 Attagene CIS-FACTORIAL M61 internal marker reporter; actives raise or lower the signal. In outline: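 Fluorescence from labelled cDNA fragments, separated by capillary electrophoresis, quantifies reporter induction. HepG2 cells bearing transiently transfected cis-promoter MRTUs were incubated with test chemical for 24 h; DMSO defined baseline for gain/loss fitting.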

Assay [13] in a line: ATG_EGR_CIS: Attagene CIS-FACTORIAL HepG2 Assay for human Early Growth Response 1 (EGR1) (AID 2282938). The note with it: HepG2 Attagene CIS-FACTORIAL EGR reporter mRNA; actives raise or lower the signal. In outline: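 Cell-based multiplex transcription assay: HepG2 carrying transfected cis-element reporter units, 24 h chemical treatment. Fluorescence from capillary electrophoresis of RT-PCR products gives mRNA levels; fitting is bidirectional relative to DMSO.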

A short description of assay [14]: ATG_M_19_CIS: Attagene CIS-FACTORIAL HepG2 Assay for M19 Transcription Factor (Internal Marker) (AID 2282939). The note with it: HepG2 Attagene CIS-FACTORIAL M19 internal marker reporter; actives raise or lower the signal. In outline:
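In this multiplexed cell assay, transiently transfected HepG2 reporter units report endogenous transcription-factor activity; after 24 hours of treatment, labelled reporter cDNA fragments are quantified by capillary electrophoresis and fitted bidirectionally against DMSO.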

Assay [15] can be described thus: ATG_Ets_CIS: Attagene CIS-FACTORIAL HepG2 Assay for human Erythroblast Transformation Specific (ETS) (AID 2282941). The note with it: HepG2 ETS cis-reporter transcription, actives raise or lower the signal. In a few lines:
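Human HepG2 hepatoma cells were transiently transfected with promoter-driven reporter constructs and treated for 24 hours. Reporter transcripts were quantified by RT-PCR with fluorescent primer extension; bidirectional curve fitting used DMSO as reference.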

For assay [16], the target named is Hepatocyte nuclear factor 3-beta (Homo sapiens) (UniProt Q9Y261). The assay can be described thus: ATG_FoxA2_CIS: Attagene CIS-FACTORIAL HepG2 Assay for human Forkhead box A2 (FOXA2) (AID 2282942). To be noted: HepG2 cis-reporter transcription factor activity, 24 h; actives raise or lower the signal. In outline:
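In transiently transfected human HepG2 cells, promoter-driven reporter mRNA levels after 24 h chemical exposure are determined via RT-PCR with capillary electrophoresis. DMSO serves as baseline for bidirectional fitting.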

Assay [17] in a line: ATG_FoxO_CIS: Attagene CIS-FACTORIAL HepG2 Assay for human Forkhead box O (FoxO) (AID 2282943). To be noted: HepG2 Attagene cis-reporter, FoxO element, mRNA; actives raise or lower the signal. In outline: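 Values reflect reporter mRNA induction or loss in HepG2 cells 24 h post-dosing, fitted bidirectionally with DMSO as negative control and baseline. Detection used RT-PCR and fluorescence capillary electrophoresis.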

A short description of assay [18]: ATG_GLI_CIS: Attagene CIS-FACTORIAL HepG2 Assay for human Zinc Finger Protein GLI1 (AID 2282945). To be noted: HepG2, Attagene cis-factorial reporter mRNA, GLI element; actives raise or lower the signal. In a few lines:
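HepG2 cells transiently transfected with cis-promoter multiplexed reporter units report endogenous transcription factor activity. After 24 h chemical exposure, reporter mRNA was quantified by RT-PCR, 6-FAM labelling, HpaI digestion and capillary electrophoresis, with bidirectional fitting against DMSO.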

For assay [19], the target named is Bile acid receptor (Homo sapiens) (UniProt Q96RI1). The assay can be described thus: ATG_IR1_CIS: Attagene CIS-FACTORIAL HepG2 Assay for human Nuclear Receptor Subfamily 1 Group H Member 4 (NR1H4), IR1 submotif (AID 2282946). The note with it: IR1 reporter transcription, actives raise or lower the signal. In a few lines: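 Transient MRTU transfection, HepG2; 24 h dosing; RNA → RT-PCR → 6-FAM primer extension → HpaI digest → capillary electrophoresis fluorescence. Gain/loss of signal fitted relative to DMSO.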

The nature of assay [20]: ATG_GATA_CIS: Attagene CIS-FACTORIAL HepG2 Assay for human GATA Binding Protein (AID 2282944). The note with it: HepG2 GATA cis-element reporter, Attagene multiplex mRNA; actives raise or lower the signal. In outline: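 Measures endogenous transcription factor-driven reporter mRNA in HepG2 cells transiently carrying cis-regulated constructs. 24 h dosing; RNA via oligo(dT) reverse transcription, PCR, HpaI digestion, capillary electrophoresis; fitted relative to DMSO.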

Calls of active or inactive are those of the source. Rule for the calls: active = hit-call score of the fitted dose curve at least 0.9, where 1 is the maximum; inactive = score below 0.9.

Sequence of Aryl hydrocarbon receptor (Homo sapiens) (P35869 whole entry, looked up): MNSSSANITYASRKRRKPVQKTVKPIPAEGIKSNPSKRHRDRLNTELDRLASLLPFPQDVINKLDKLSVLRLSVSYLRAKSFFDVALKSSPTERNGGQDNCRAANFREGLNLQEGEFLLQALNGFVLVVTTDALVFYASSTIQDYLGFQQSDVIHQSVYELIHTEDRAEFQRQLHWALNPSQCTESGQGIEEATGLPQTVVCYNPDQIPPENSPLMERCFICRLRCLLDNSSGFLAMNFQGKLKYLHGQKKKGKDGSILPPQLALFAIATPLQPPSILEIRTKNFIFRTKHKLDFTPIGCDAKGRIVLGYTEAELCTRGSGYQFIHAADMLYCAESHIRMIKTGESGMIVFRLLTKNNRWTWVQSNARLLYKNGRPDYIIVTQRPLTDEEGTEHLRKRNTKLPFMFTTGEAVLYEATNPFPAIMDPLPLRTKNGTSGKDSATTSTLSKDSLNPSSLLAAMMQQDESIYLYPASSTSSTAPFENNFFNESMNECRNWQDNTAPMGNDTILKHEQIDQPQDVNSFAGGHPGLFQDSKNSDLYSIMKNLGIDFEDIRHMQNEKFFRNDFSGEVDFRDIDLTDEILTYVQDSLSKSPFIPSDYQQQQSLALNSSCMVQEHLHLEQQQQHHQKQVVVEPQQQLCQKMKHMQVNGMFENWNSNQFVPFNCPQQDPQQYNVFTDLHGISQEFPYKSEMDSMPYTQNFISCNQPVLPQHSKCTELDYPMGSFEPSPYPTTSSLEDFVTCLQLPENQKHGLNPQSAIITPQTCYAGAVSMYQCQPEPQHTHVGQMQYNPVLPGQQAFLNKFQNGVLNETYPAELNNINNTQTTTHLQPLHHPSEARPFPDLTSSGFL
Sequence of Hepatocyte nuclear factor 3-beta (Homo sapiens) (Q9Y261 whole entry, looked up): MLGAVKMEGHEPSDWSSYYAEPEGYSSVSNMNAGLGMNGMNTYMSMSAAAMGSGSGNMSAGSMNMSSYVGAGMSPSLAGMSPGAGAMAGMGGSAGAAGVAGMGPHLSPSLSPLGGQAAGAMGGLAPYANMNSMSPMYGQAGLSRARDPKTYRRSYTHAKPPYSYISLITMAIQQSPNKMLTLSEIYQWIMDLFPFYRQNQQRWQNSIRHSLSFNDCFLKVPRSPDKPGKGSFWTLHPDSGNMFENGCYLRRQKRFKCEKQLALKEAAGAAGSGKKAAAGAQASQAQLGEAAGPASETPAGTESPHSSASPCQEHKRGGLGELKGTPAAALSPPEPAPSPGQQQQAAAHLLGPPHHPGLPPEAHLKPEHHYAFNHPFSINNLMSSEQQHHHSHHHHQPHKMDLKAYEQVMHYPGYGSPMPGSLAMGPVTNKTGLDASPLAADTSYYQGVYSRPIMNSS
Sequence of CCAAT/enhancer-binding protein beta (Homo sapiens) (P17676 whole entry, looked up): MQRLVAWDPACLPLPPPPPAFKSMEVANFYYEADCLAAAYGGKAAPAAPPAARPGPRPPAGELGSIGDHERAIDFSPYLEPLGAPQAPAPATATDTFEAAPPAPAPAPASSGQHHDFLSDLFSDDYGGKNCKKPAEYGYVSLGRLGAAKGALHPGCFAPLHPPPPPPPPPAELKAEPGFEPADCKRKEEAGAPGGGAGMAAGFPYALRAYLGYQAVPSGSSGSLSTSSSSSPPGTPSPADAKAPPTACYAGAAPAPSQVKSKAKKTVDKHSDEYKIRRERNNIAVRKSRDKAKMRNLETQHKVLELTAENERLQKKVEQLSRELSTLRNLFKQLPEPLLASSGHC
Sequence of Transcription factor E2F1 (Homo sapiens) (Q01094 whole entry, looked up): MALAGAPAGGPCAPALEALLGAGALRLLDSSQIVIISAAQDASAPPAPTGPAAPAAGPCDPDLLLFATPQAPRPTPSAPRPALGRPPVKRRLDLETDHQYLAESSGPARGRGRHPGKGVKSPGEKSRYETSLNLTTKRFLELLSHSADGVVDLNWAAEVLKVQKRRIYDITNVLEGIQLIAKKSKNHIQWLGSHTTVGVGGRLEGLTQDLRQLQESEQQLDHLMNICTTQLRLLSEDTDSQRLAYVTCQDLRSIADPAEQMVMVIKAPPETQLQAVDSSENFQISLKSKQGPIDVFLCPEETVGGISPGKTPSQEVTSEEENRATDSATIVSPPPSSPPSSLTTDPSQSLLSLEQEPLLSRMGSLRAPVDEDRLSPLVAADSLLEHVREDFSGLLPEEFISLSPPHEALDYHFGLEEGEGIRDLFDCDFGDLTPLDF
Sequence of Bile acid receptor (Homo sapiens) (Q96RI1 whole entry, looked up): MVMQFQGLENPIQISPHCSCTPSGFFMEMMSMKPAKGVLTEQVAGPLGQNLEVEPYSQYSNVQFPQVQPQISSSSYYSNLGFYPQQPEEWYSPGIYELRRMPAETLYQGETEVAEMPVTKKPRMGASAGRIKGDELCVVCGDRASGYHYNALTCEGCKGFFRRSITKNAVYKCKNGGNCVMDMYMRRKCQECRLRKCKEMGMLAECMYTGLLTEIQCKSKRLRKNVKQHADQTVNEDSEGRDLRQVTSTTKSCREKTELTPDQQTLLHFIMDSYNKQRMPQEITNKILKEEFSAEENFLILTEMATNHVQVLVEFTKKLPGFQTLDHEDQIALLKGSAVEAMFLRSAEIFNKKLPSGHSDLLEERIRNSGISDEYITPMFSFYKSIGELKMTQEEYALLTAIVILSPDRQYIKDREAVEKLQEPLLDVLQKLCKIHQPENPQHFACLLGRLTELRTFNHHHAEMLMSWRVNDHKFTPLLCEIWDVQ
Sequence of Retinoic acid receptor alpha (Homo sapiens) (P10276 whole entry, looked up): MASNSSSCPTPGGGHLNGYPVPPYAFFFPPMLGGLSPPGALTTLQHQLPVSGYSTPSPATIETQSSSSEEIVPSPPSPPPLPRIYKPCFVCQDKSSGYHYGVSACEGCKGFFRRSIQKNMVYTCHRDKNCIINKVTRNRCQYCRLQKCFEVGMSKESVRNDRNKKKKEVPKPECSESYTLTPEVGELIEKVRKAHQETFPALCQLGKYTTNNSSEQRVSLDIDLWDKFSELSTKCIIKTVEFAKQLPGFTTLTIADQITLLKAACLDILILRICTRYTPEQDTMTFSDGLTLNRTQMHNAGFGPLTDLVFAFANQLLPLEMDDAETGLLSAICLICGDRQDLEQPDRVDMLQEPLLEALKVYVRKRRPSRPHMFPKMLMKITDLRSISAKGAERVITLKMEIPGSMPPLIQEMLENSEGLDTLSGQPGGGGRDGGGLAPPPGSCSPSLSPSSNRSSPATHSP

In the case of `CC(Oc1cccc(Cl)c1)C(=O)O` (centres undefined), the outcome in assay [1], in assay [2], in assay [3], in [4], in assay [5] and in assay [6] was inactive. Also, the molecule was called inactive in [7], in assay [8], in [9], in assay [10], in assay [11] and in assay [12]. For the same molecule, the call in assay [13], in assay [14], in [15], in assay [16], in assay [17] and in [18] was inactive. Also, the outcome in [19] was inactive.

Consider `CN(C)NC(=O)CCC(=O)O`, for which the result in assay [1], in assay [2], in assay [3], in assay [4], in assay [5] and in assay [6] was inactive. Further, the call in [7], in [8], in assay [9], in [10], in assay [12] and in assay [13] was inactive. Also, the result in [14], in assay [15], in assay [16], in assay [17], in assay [20] and in assay [18] was inactive.

In the case of `CCc1cccc(CC)c1N(COC)C(=O)CCl`, the AC50 in assay [1] was 3.04 µM (active); in assay [2], 3.69 µM (active); in assay [6], 6.1 µM (active). Also, the molecule was classed as inactive in assay [3], in assay [4], in assay [5], in assay [7], in [8] and in assay [9]. For the same molecule, the molecule was classed as inactive in assay [10], in assay [11], in assay [12], in assay [13], in [14] and in [15]. For the same molecule, the molecule was called inactive in assay [16], in [17], in [18] and in assay [19].

As to `C#CC(C)(C)NC(=O)c1cc(Cl)cc(Cl)c1`, the AC50 in [1] was 29 µM (active); in [2], 20.5 µM (active); in assay [3], 39.3 µM (active); in assay [8], 22.5 µM (active). Moreover, the outcome in assay [4], in [5], in [6], in assay [7], in [9] and in assay [10] was inactive. Besides, the result in assay [11], in assay [12], in assay [13], in assay [14], in assay [15] and in assay [16] was inactive. Also, the result in assay [17] and in assay [18] was inactive.

With `C[N+]1(C)CCCCC1`, the molecule was called inactive in [1], in assay [2], in assay [3], in assay [4], in assay [5] and in [6]. Moreover, the call in [7], in assay [8], in assay [9], in assay [10], in assay [11] and in assay [12] was inactive. Further, the call in assay [13], in assay [14], in assay [15], in [16], in assay [17] and in [18] was inactive.

Turning to `S=C1NCCN1`, the molecule was classed as inactive in [1], in [2], in assay [3], in [4], in assay [5] and in [6]. The molecule was classed as inactive in [7], in [8], in assay [9], in [10], in assay [11] and in assay [12]. Besides, the molecule was called inactive in assay [13], in assay [14], in assay [15], in assay [16], in assay [17] and in assay [18].

Regarding `Cc1ccn2nc(S(=O)(=O)Nc3c(F)cccc3F)nc2n1`, the molecule was classed as inactive in assay [1], in assay [2], in [3], in assay [4], in [5] and in [6]. Moreover, the molecule was called inactive in assay [7], in [8], in [9], in [10], in [12] and in [13]. Moreover, the result in assay [14], in assay [15], in assay [16], in assay [17], in assay [20] and in assay [18] was inactive. For the same molecule, in assay [19], the outcome was inactive.

Broadly, the AC50 is the concentration at which the activity in the assay is half-maximal.

The record behind these values is PubChem BioAssay (EPA / NIEHS).
